# Measurements: PubChem BioAssay AID1159580 (chemical genetic matrix, 2015)
# Hit rate of the full screen: of about 5,500 compounds, about 2,000 (36%) were called active. Inconclusive results (about 18%) are left out. Some of the results follow. Values without a mark were called inactive. Cut-off read from the data, not from the text of the source: active = normalized growth mostly below about 0.91 (no sharp cut-off); inconclusive = no clear call, values can overlap the other calls; inactive = mostly above about 0.92.
# Assay: chemical genetic growth profiling, strain panel (AID 1159580);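 note: tested at 20 µM; growth read once vehicle control cultures reached saturation at 30 °C; 1 = growth at the plate median or of vehicle wells; lower values mean less growth of the strain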
# Settings: S. cerevisiae deletion strains, growth OD
# [1] = locus YHR030C, strain SLT2, stronger effect = lower value
# [2] = locus YHR079C, strain IRE1, stronger effect = lower value
# [3] = locus YJL095W, strain BCK1, stronger effect = lower value
# [4] = locus YJR066W, strain TOR1, stronger effect = lower value
# [5] = locus YLR113W, strain HOG1, stronger effect = lower value
# [6] = locus YNL183C, strain NPR1, stronger effect = lower value
# [7] = locus YOR231W, strain MKK1, stronger effect = lower value
# [8] = locus YPL256C, strain CLN2, stronger effect = lower value
smiles,measurement,setting,value
C=C1CC[C@H](O)C/C1=C/C=C1\CCCC2(C)C1CCC2C(C)CCCC(C)C (stereo partly drawn),normalized growth,[1],0.874
same,normalized growth,[2],0.925
same,normalized growth,[3],0.893
same,normalized growth,[4],0.943
same,normalized growth,[5],0.843 (active)
same,normalized growth,[6],0.915
same,normalized growth,[7],0.896
same,normalized growth,[8],0.846
COc1cccc([C@]2(O)CCCC[C@H]2CN(C)C)c1,normalized growth,"locus YAL021C, strain ccr4, stronger effect = lower value",0.964
same,normalized growth,"locus YAL026C, strain drs2, stronger effect = lower value",0.968
same,normalized growth,"locus YAL030W, strain snc1, stronger effect = lower value",0.947
same,normalized growth,"locus YBL061C, strain skt5, stronger effect = lower value",0.968
same,normalized growth,"locus YBR009C, strain hhf1, stronger effect = lower value",0.965
same,normalized growth,"locus YBR023C, strain chs3, stronger effect = lower value",0.977
same,normalized growth,"locus YBR171W, strain sec66, stronger effect = lower value",0.962
same,normalized growth,"locus YBR231C, strain swc5, stronger effect = lower value",0.99
same,normalized growth,"locus YBR279W, strain paf1, stronger effect = lower value",0.975
same,normalized growth,"locus YCL011C, strain gbp2, stronger effect = lower value",0.972
same,normalized growth,"locus YCL016C, strain dcc1, stronger effect = lower value",0.973
same,normalized growth,"locus YCL061C, strain MRC1, stronger effect = lower value",0.987
same,normalized growth,"locus YCL069W, strain vba3, stronger effect = lower value",0.967
same,normalized growth,"locus YCR088W, strain abp1, stronger effect = lower value",0.973
same,normalized growth,"locus YDL005C, strain med2, stronger effect = lower value",0.965
same,normalized growth,"locus YDL040C, strain nat1, stronger effect = lower value",0.978
same,normalized growth,"locus YDR001C, strain nth1, stronger effect = lower value",0.963
same,normalized growth,"locus YDR069C, strain doa4, stronger effect = lower value",0.958
same,normalized growth,"locus YDR137W, strain rgp1, stronger effect = lower value",0.942
same,normalized growth,"locus YDR159W, strain sac3, stronger effect = lower value",0.932
same,normalized growth,"locus YDR195W, strain ref2",0.956
same,normalized growth,"locus YDR297W, strain sur2, stronger effect = lower value",0.966
same,normalized growth,"locus YDR334W, strain swr1, stronger effect = lower value",0.928
same,normalized growth,"locus YDR335W, strain msn5, stronger effect = lower value",0.958
same,normalized growth,"locus YDR392W, strain spt3, stronger effect = lower value",0.973
same,normalized growth,"locus YEL003W, strain gim4, stronger effect = lower value",0.971
same,normalized growth,"locus YEL037C, strain rad23, stronger effect = lower value",0.982
same,normalized growth,"locus YEL061C, strain CIN8 (second series), stronger effect = lower value",0.968
same,normalized growth,"locus YER015W, strain faa2, stronger effect = lower value",0.973
same,normalized growth,"locus YER016W, strain bim1, stronger effect = lower value",0.978
same,normalized growth,"locus YER111C, strain swi4, stronger effect = lower value",0.974
same,normalized growth,"locus YER155C, strain BEM2 (second series), stronger effect = lower value",0.97
same,normalized growth,"locus YFR010W, strain ubp6, stronger effect = lower value",0.955
same,normalized growth,"locus YGL167C, strain pmr1, stronger effect = lower value",0.967
same,normalized growth,"locus YGL173C, strain kem1, stronger effect = lower value",0.952
same,normalized growth,"locus YGL227W, strain vid30, stronger effect = lower value",0.963
same,normalized growth,"locus YGL240W, strain doc1, stronger effect = lower value",0.947
same,normalized growth,"locus YGL253W, strain hxk2, stronger effect = lower value",0.988
same,normalized growth,"locus YHR013C, strain ard1, stronger effect = lower value",0.937
same,normalized growth,"locus YHR027C, strain rpn1, stronger effect = lower value",0.959
same,normalized growth,[1],0.969
same,normalized growth,[2],0.963
same,normalized growth,"locus YHR142W, strain chs7, stronger effect = lower value",0.951
same,normalized growth,"locus YJL092W, strain hpr5, stronger effect = lower value",0.982
same,normalized growth,"locus YJL095W, strain BCK1 (second series), stronger effect = lower value",0.962
same,normalized growth,[3],1.01
same,normalized growth,"locus YJL115W, strain asf1, stronger effect = lower value",0.956
same,normalized growth,"locus YJL129C, strain trk1, stronger effect = lower value",0.983
same,normalized growth,"locus YJL154C, strain vps35, stronger effect = lower value",0.959
same,normalized growth,"locus YJL164C, strain tpk1, stronger effect = lower value",0.981
same,normalized growth,"locus YJL166W, strain qcr8, stronger effect = lower value",0.968
same,normalized growth,"locus YJL187C, strain SWE1, stronger effect = lower value",0.973
same,normalized growth,[4],0.935
same,normalized growth,"locus YKL160W, strain elf1, stronger effect = lower value",0.981
same,normalized growth,"locus YKR026C, strain gcn3, stronger effect = lower value",0.977
same,normalized growth,"locus YKR091W, strain srl3, stronger effect = lower value",0.98
same,normalized growth,"locus YLL001W, strain dnm1, stronger effect = lower value",0.981
same,normalized growth,"locus YLL026W, stronger effect = lower value",0.949
same,normalized growth,"locus YLL041C, strain sdh2, stronger effect = lower value",0.971
same,normalized growth,"locus YLR027C, strain aat2, stronger effect = lower value",0.944
same,normalized growth,[5],0.981
same,normalized growth,"locus YLR221C, strain rsa3, stronger effect = lower value",0.971
same,normalized growth,"locus YLR258W, strain gsy2, stronger effect = lower value",0.971
same,normalized growth,"locus YLR262C, strain YPT6 (second series), stronger effect = lower value",0.962
same,normalized growth,"locus YLR320W, strain mms22, stronger effect = lower value",0.964
same,normalized growth,"locus YLR342W, strain FKS1, stronger effect = lower value",0.99
same,normalized growth,"locus YLR357W, strain rsc2, stronger effect = lower value",0.997
same,normalized growth,"locus YLR370C, strain arc18, stronger effect = lower value",0.974
same,normalized growth,"locus YLR384C, strain iki3, stronger effect = lower value",0.974
same,normalized growth,"locus YML120C, strain ndi1, stronger effect = lower value",0.979
same,normalized growth,"locus YMR058W, strain fet3, stronger effect = lower value",0.978
same,normalized growth,"locus YMR125W, strain sto1, stronger effect = lower value",0.963
same,normalized growth,"locus YMR129W, stronger effect = lower value",0.987
same,normalized growth,"locus YMR205C, strain PFK2, stronger effect = lower value",0.961
same,normalized growth,"locus YMR231W, strain pep5, stronger effect = lower value",0.967
same,normalized growth,"locus YNL071W, strain lat1, stronger effect = lower value",0.98
same,normalized growth,[6],0.941
same,normalized growth,"locus YNL209W, strain ssb2, stronger effect = lower value",0.966
same,normalized growth,"locus YNL248C, strain rpa49, stronger effect = lower value",0.989
same,normalized growth,"locus YNL322C, strain KRE1 (second series), stronger effect = lower value",0.97
same,normalized growth,"locus YNR049C, strain mso1, stronger effect = lower value",0.969
same,normalized growth,"locus YOR001W, strain rrp6, stronger effect = lower value",0.968
same,normalized growth,"locus YOR070C, strain gyp1, stronger effect = lower value",0.978
same,normalized growth,"locus YOR080W, strain dia2, stronger effect = lower value",0.969
same,normalized growth,"locus YOR083W, strain WHI5, stronger effect = lower value",0.968
same,normalized growth,"locus YOR106W, strain vam3, stronger effect = lower value",0.969
same,normalized growth,[7],0.96
same,normalized growth,"locus YOR265W, strain rbl2, stronger effect = lower value",0.978
same,normalized growth,"locus YOR270C, strain vph1, stronger effect = lower value",0.945
same,normalized growth,"locus YOR290C, strain snf2, stronger effect = lower value",0.966
same,normalized growth,"locus YPL051W, strain arl3, stronger effect = lower value",0.987
same,normalized growth,"locus YPL078C, strain atp4, stronger effect = lower value",0.968
same,normalized growth,"locus YPL106C, strain sse1, stronger effect = lower value",0.916
same,normalized growth,"locus YPL240C, strain hsp82, stronger effect = lower value",0.974
same,normalized growth,[8],0.978
